Assay results published in PubChem BioAssay (Tox21).
Results filed as inconclusive are left out. The source made the active and inactive calls. Unless noted, calls come from the whole dose curve; as a rule, active = well fitted curve in the direction sought with a large enough effect in the repeat runs; inconclusive = weak or mixed curves; inactive = no such curve, though single readings can be large; an effect the other way counts as inactive or inconclusive.

Legend:
[1] = qHTS assay to identify small molecule agonists of the vitamin D receptor (VDR) signaling pathway - cell viability counter screen (AID 743224); note: nearly all actives have a fitted effect of over 50% in size
How it was run: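 In parallel with the bla FRET readout, cytotoxicity toward VDR-bla cells after 16 h compound exposure was assessed by CellTiter-Glo, with luminescence recorded after a 30 min room-temperature incubation.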

[2] = qHTS assay to identify small molecule agonists of the NFkB signaling pathway (AID 1159509; active = well fitted curve in the direction sought with a large enough effect in the signal ratio in the repeat runs, not every such curve was filed as active; the % refers to the signal ratio)
How it was run: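 Readout: FRET fluorescence, 405 nm excitation, 460/530 nm emission; beta-lactamase expression disrupts FRET. Cells: ME-180 stably carrying NF-kB-driven bla reporter. Compound exposure 5 hr, 37 C, 5% CO2.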

[3] = qHTS assay to identify small molecule agonists of the endoplasmic reticulum stress response signaling pathway (AID 1159516; active = well fitted activation curve with a large enough effect in the signal ratio in the repeat runs, not every such curve was filed as active; the % refers to the signal ratio)
How it was run: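 Beta-lactamase expression from the ER stress response element in HeLa reporter cells is quantified with the LiveBLAzer B/G FRET substrate, read at 405 nm excitation after 2 hr at room temperature, following 5 hr compound treatment at 37 C.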

[4] = qHTS assay to identify small molecule agonists of the endoplasmic reticulum stress response signaling pathway - cell viability counter screen (AID 1159517; calls by dose curve; note: nearly all actives have a fitted effect of over 50% in size)
How it was run: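 Cytotoxicity of test compounds toward ESRE-bla HeLa cells was assessed after 5 hr exposure. The luminescent CellTiter-Glo signal was measured 30 min after reagent addition.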

[5] = qHTS assay to identify small molecule antagonists of the retinoid-related orphan receptor gamma (ROR-gamma) signaling pathway - cell viability counter screen (AID 1159520); note: nearly all actives have a fitted effect of over 50% in size
How it was run: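 Tet-on ROR gamma CHO cells (1,000/well) were plated 4 hr, given compounds in DMSO for 2 hr at 37 C, then induced with 1 uM final doxycycline for 16 hr. Viability was read as ATP by CellTiter-Glo luminescence after 30 min.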

[6] = qHTS assay to identify small molecule agonists of the AP-1 signaling pathway - cell viability counter screen (AID 1159525; calls by dose curve; note: nearly all actives have a fitted effect of over 55% in size)
How it was run: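 Each titration point was normalised to DMSO and tetra n-octyl ammonium bromide controls. The read was Cell Titer Glo luminescence after 30 min at RT, following 5 h compound exposure of ME-180 AP-1-bla cells at 37 °C.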

[7] = qHTS assay to identify small molecule agonists of the AP-1 signaling pathway (AID 1159526; calls by dose curve)
[8] = molecular target: Retinoic acid receptor RXR-alpha (Homo sapiens) (UniProt P19793); experiment: qHTS assay to identify small molecule agonists of the RXR signaling pathway (AID 1159527; calls by dose curve; note: nearly all actives have a fitted effect of over 35% in size)
Chain of Retinoic acid receptor RXR-alpha (Homo sapiens) (P19793 whole entry, looked up): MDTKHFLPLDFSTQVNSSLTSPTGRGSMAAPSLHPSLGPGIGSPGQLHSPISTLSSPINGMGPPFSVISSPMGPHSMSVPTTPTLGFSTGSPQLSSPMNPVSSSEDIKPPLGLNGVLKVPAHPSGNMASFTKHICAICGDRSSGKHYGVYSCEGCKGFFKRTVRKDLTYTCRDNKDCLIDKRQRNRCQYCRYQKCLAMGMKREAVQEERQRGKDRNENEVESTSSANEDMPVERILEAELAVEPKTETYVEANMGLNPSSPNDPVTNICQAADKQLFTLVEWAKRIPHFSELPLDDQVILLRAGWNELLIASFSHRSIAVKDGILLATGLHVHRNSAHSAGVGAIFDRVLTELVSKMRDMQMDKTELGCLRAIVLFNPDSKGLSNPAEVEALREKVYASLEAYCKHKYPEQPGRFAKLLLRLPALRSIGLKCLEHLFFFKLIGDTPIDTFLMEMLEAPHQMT
How it was run: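 Agonist-mode beta-lactamase reporter assay: HEK 293T RXR-alpha-UAS-bla cells treated 16 hr at 37 C with compounds, 9-cis retinoic acid as positive control. LiveBLAzer FRET substrate, 405 nm excitation, 460/530 nm emission.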

[9] = qHTS assay to identify small molecule agonists of the RXR signaling pathway - cell viability counter screen (AID 1159529); note: nearly all actives have a fitted effect of over 50% in size
How it was run: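 CellTiter-Glo luminescence gave viability in the wells also read for beta-lactamase. Cells (RXR-alpha-UAS-bla HEK 293T, 2% charcoal-stripped FBS medium) had 5 hr plating, then 16 hr compound exposure at 37 C; tetraoctyl ammonium bromide served as positive control.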

[10] = qHTS assay to identify small molecule antagonists of the retinoid acid receptor (RAR) signaling pathway - cell viability counter screen (AID 1159551); note: nearly all actives have a fitted effect of over 35% in size
How it was run: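 Viability of C3RL4 cells is quantified from ATP by luminescence after 6 h treatment at 37 C with compounds and 1 uM retinol.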

[11] = qHTS assay to identify small molecule antagonists of the estrogen related receptor (ERR) signaling pathway from Tox21 library - cell viability counter screen (AID 1224834); note: nearly all actives have a fitted effect of over 30% in size
How it was run: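 In this quantitative HTS format, ERR cells receive compounds in DMSO and are incubated for 17.5 h at 37 C. Live-cell protease activity is then detected with CellTiter-Fluor.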

[12] = molecular target: Nuclear receptor ROR-gamma (Homo sapiens) (UniProt P51449); experiment: qHTS assay to identify small molecule antagonists of the retinoid-related orphan receptor gamma (ROR-gamma) signaling pathway (AID 1159521)
How it was run: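 Antagonist read-out: drop in luminescence (ONE-Glo) from an RORE-LUC reporter in CHO cells with doxycycline-inducible ROR-gamma; 2 hr compound pretreatment, 1 uM doxycycline, 16 hr incubation at 37 C.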

[13] = qHTS assay to identify small molecule antagonists of the retinoic acid receptor (RAR) signaling pathway (AID 1159552; note: nearly all actives have a fitted effect of over 50% in size)
How it was run: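 Luminescent RARE reporter read-out in C3RL4 cells: 6 hr co-treatment at 37 C of test compounds with retinol at 1 uM final. Cells plated overnight beforehand; luciferase reagent incubated 30 min at room temperature before reading.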

[14] = qHTS assay to identify small molecule agonists of the retinoic acid receptor (RAR) signaling pathway (AID 1159553); settings: C3RL4 RARE luciferase reporter, agonist, 6 h; activation: at 73.3 µM (top of the series) unless noted
How it was run: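 Compounds dissolved in DMSO were pinned onto C3RL4 cells seeded the previous day, and plates were held 6 hr at 37 C. RARE-driven luciferase output was then read by luminescence.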

[15] = molecular target: Luciferin 4-monooxygenase (Photinus pyralis) (UniProt P08659); experiment: qHTS assay to identify small molecule inhibitors of firefly luciferase (AID 1224835); note: nearly all actives have a fitted effect of over 25% in size
Chain of Luciferin 4-monooxygenase (Photinus pyralis) (P08659 whole entry, looked up): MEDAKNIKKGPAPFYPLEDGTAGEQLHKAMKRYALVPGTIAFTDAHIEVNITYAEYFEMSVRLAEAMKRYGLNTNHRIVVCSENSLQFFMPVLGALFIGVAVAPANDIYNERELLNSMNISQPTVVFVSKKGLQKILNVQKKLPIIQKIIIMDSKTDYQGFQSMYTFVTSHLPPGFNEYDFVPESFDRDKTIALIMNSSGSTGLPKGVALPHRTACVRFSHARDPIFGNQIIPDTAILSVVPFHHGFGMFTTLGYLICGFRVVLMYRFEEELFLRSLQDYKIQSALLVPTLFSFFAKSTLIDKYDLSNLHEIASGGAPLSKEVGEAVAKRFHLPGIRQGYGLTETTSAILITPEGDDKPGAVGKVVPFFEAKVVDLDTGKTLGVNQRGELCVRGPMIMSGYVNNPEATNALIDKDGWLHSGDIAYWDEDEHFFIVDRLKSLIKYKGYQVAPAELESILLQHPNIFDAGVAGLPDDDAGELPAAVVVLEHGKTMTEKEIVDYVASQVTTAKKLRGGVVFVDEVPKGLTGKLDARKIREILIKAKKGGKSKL
How it was run: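 Quantitative HTS format; KM concentrations of both substrates. Purified P. pyralis FLuc activity quantified from luminescence images.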

[16] = qHTS assay to identify small molecule agonists of the constitutive androstane receptor (CAR) signaling pathway - cell viability counter screen (AID 1224836); note: nearly all actives have a fitted effect of over 45% in size
How it was run: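 Cell viability multiplexed with the CAR agonist screen: CellTiter-Fluor fluorescence after 23 hr at 37 C. HepG2-CYP2B6-hCAR cells got compounds at 15 concentrations with PK11195 at 0.75 uM final.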

[17] = qHTS assay to identify small molecule antagonists of the vitamin D receptor (VDR) signaling pathway - cell viability counter screen (AID 743225); note: nearly all actives have a fitted effect of over 50% in size
How it was run: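 Cytotoxicity counter screen read by CellTiter-Glo luminescence (30 min, room temperature) in the same wells as the VDR-bla antagonist readout. HEK 293T VDR-UAS-bla cells had 16 h at 37C with compound and 3 nM (final) 1-alpha,25-dihydroxyvitamin D3, then 2 h with FRET substrate.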

[18] = qHTS assay to identify small molecule agonists of the NFkB signaling pathway - cell viability counter screen (AID 1159515; calls by dose curve; note: nearly all actives have a fitted effect of over 55% in size)
How it was run: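 Plate 2,000 NFkB-bla ME-180 cells/well; incubate overnight. Add compounds, 5 hr at 37 C. Add FRET substrate, 1.5 hr RT. Add CellTiter-Glo, 30 min RT; read luminescence.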

Measured: Potency

ClCCBr
not listed: [12] | [13] | [14] | [15] | [16] | [17] | [18]
inactive: all other assays above

CC(Oc1ccc(Cl)cc1Cl)C(=O)O (centres undefined)
not listed: [8] | [17] | [18]
inactive: all other assays above

Cc1cc(Cl)ccc1O
not listed: [16] | [17] | [18]
inactive: all other assays above

CCN(CC)CCO
not listed: [8] | [12] | [13] | [14] | [15] | [16] | [18]
inactive: all other assays above

CCCCCOC(=O)c1ccccc1C(=O)OCCCCC
not listed: [7] | [12] | [13] | [14] | [15] | [16]
inactive: all other assays above

CC(C)(C)OOC(=O)c1ccccc1
not listed: [6] | [12] | [16] | [17]
inactive: all other assays above

Nc1ccc(Br)cc1
not listed: [1] | [2] | [11] | [16]
inactive: all other assays above

O=[N+]([O-])c1ccc([As](=O)(O)O)cc1
not listed: [12] | [18]
inactive: all other assays above

BrCCBr
not listed: [2] | [16]
inactive: all other assays above
